Compound activity as filed in PubChem.
Rows were chosen to be rich in hits. Some 2.8% of all compounds tested hit in one or more screens of this group.
PI4K2A inh – inhibitors of human PI4K2A; Q9BTU6; purified PI4K2A, ADP-Glo luminescence, 1 h; hits give low values; activity change, negative = inhibition, % at 76.9 µM; 0.13% of 420,000 active; AID 1346378; in the data active means activity change below about -50%; inconclusive means mostly about -30% to -49%;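 further: -100% = wells without enzyme as full effect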
Target sequence (Q9BTU6 whole entry, looked up): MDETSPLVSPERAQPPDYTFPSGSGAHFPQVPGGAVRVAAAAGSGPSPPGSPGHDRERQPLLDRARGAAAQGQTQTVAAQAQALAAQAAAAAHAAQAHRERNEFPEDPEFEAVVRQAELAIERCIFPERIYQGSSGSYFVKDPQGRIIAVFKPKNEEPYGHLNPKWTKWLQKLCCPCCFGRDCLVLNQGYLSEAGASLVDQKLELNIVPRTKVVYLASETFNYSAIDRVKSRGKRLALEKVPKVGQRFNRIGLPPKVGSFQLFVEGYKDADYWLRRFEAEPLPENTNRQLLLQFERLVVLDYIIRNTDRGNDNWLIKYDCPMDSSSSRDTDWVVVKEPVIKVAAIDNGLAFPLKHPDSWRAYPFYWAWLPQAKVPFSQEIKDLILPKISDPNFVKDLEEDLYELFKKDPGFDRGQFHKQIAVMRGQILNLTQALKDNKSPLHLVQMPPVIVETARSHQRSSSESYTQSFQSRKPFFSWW
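Compounds are screened against recombinant PI4K2A using PI as substrate and ATP, the latter dispensed at 300 microM. Reactions run one hour at ambient temperature before ADP-Glo detection; full inhibition defined by wells lacking enzyme.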
RGS4 inh – inhibitors of human regulator of G protein signaling 4 | Potency, µM (doses to about 114 µM), for inactives: at the highest dose activity change, negative = inhibition, usual class: inhibitors | AID 504845 | 0.039% of 390,000 active | P49798 | Transcreener GDP fluorescence polarization, RGS4-accelerated GTP hydrolysis; active means well fitted inhibition curve with a large enough effect; inconclusive means small, poorly fitted or top-dose-only effect; inactive means no such curve, though single readings can be large or run the other way; further: potency means the concentration at half of the fitted maximal effect; on the % scale 0 is the no-effect control and ±100 the full control effect; nearly all actives have a fitted effect of over 75% in size
Target sequence (P49798 whole entry, looked up): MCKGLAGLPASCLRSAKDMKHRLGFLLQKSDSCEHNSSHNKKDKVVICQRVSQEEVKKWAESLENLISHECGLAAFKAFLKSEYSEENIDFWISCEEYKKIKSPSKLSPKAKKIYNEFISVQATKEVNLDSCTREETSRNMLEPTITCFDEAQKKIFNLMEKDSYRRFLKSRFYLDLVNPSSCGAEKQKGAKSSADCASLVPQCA
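MLSMR compounds (23 nl, pin-transferred) preincubated 10 min at room temperature with a 500nM (2x) first reagent, then RGS4 at 900nM (2x) plus Transcreener GDP mix added; fluorescence polarization (620/688 nm) read before and after 90 min at 30 °C.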
LDHA inh – blocks human lactate dehydrogenase A | P00338 | purified LDHA, NADH/diaphorase-resazurin fluorescence; hits give low values | activity change, % (values are at about 110 or 230 µM) | 0.15% of 480,000 active; in the data active means activity change below about -30%; inconclusive means mostly about -25% to -30%;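 further: plate controls were DMSO wells for no effect and wells without enzyme for full effect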
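LDH5 2 nM; NADH 0.06 mM, pyruvate 0.2 mM; 200 mM Tris pH 7.4, EDTA, Tween-20; 5 min RT. Detection: diaphorase 0.133 mg/mL + resazurin 37 µM, fluorescence ex540/em590 at 0 and 20 min; normalized to enzyme-free and DMSO wells.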
D3 antag – antagonists of human D3 dopamine receptor; max response, negative = inhibition, %; AID 652054; P35462; D3R cells, DiscoveRx beta-arrestin luminescence, antagonist mode; hits give low values; 2.5% of 360,000 active; in the data active means max response below about -50%; inconclusive means no clear call, values can overlap the other calls; further: on the % scale 0 is the no-effect control and ±100 the full control effect
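Cells plated overnight at 1500 cells/well, then exposed to library compounds with dopamine controls for 90 minutes at 37 degrees C. DiscoveRx reagent added for 30–60 minutes at room temperature; luminescence read, quantitative HTS format.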
DRD3 agonist – activates the human D3 dopamine receptor; P35462; D3R DiscoveRx beta-arrestin cells, luminescence, 90 min; max activation, %; 0.58% of 410,000 active; in the data active means max activation above about 30%; further: 0% is about no effect
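Agonist mode: compounds and dopamine controls were applied to plated cells for 90 min at 37 degrees C after an overnight attachment at 1500 cells/well. Luminescent read-out followed 30 - 60 minutes at room temperature with DiscoveRx detection reagent.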
Akt phos inh – blocks phosphorylation of Akt | Neuro2A IGF-stimulated pAkt S473 HTRF, 20 min; hits give low values | activity change, % for hits at 50 µM | 0.32% of 360,000 active | AID 651550; in the data active means activity change below about -80%; inconclusive means mostly about -51% to -80%; further: on the % scale 0 is the no-effect control and ±100 the full control effect
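Neuro2A cells (4,500/well, DMEM with 0.5% FBS) were treated with compound at a single 50 µM final concentration, stimulated with 6 nM IGF for 20 min at 37 °C, and lysed. Phospho-Akt Ser473 was read by HTRF as 665/615 ratio ×10^4.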
An asterisk follows results filed as active; [ ] = dose if it differs, or a comment.

How did COc1cccc(C(C)(O)c2nc(-c3ccccc3C)cs2)c1 (centres undefined) do in these assays?
PI4K2A inh: -2; LDHA inh: -19; D3 antag: 12; DRD3 agonist: 2; Akt phos inh: inactive

Results for O=C(c1cc2c(s1)-c1ccc(Cl)cc1SC2)N1CCC(Cc2ccccc2)CC1 ?
LDHA inh: 11

Results for O=C(CNCCN1CCOCC1)Nc1ccccc1Sc1ccccc1 ?
PI4K2A inh: 1; RGS4 inh: 1%; LDHA inh: -31*; D3 antag: -2; DRD3 agonist: -1; Akt phos inh: inactive

Results for CCNC(=O)NC(=O)C(C)Sc1nnc(-c2ccccc2)n1CC (centres undefined) ?
LDHA inh: -1

How did N#Cc1c(-c2ccccc2)cc(-c2ccccc2)nc1SCC(=O)NCC(=O)O do in these assays?
PI4K2A inh: 5; RGS4 inh: -44%; LDHA inh: -102*; D3 antag: 8; DRD3 agonist: 0; Akt phos inh: inactive

How did O=C(NNC(=S)Nc1ccccc1)NNC(=S)Nc1ccccc1 do in these assays?
PI4K2A inh: -2; RGS4 inh: -18%; LDHA inh: 2; D3 antag: -70*; DRD3 agonist: -4; Akt phos inh: inactive

How did CC(=O)[C@H](CC(C)C)NC(=O)[C@@H](CC(C)C)NC(=O)[C@H](CC(C)C)NC(=O)OCc1ccccc1 do in these assays?
RGS4 inh: 8.4µM*

What do the screens show for `Cc1cc(C)c2cccc(C)c2n1`?
LDHA inh: 3

How did Cc1ccccc1C1C(C#N)=C2N=C(N)c3c(sc4c3CCCCC4)N2C2=C1C(=O)CC(C)(C)C2 (centres undefined) do in these assays?
PI4K2A inh: 1; RGS4 inh: -27%; LDHA inh: 4; D3 antag: -61*; DRD3 agonist: -8; Akt phos inh: inactive

How did O=S1(=O)CCO[C@H]2Cc3ccccc3[C@H]2N1Cc1ccc(Cl)cc1 do in these assays?
PI4K2A inh: 1; RGS4 inh: 11%; LDHA inh: 3; D3 antag: -7; DRD3 agonist: 54*; Akt phos inh: inactive

Results for Cc1cccc(C(=O)NCC(c2cccs2)N2CCOCC2)c1 (centres undefined) ?
PI4K2A inh: 0; RGS4 inh: -5%; LDHA inh: -5; D3 antag: -58*; DRD3 agonist: -8; Akt phos inh: inactive

How did O=C(c1cc(-c2ccc3c(c2)OCO3)on1)N1CCN(c2ccccc2)CC1 do in these assays?
PI4K2A inh: -3; RGS4 inh: -4%; LDHA inh: 0; D3 antag: 56; DRD3 agonist: 53*; Akt phos inh: inactive

Results for COc1ccccc1N1CCN(CC(O)COc2ccc3c(c2)OCO3)CC1 (centres undefined) ?
PI4K2A inh: -4; RGS4 inh: -4%[11.4 µM]; LDHA inh: 1; D3 antag: -103*; DRD3 agonist: -14; Akt phos inh: inactive

Results for CC(C)=N/N=C1/NC(=O)C(c2ccc(Cl)cc2)S1 (centres undefined) ?
PI4K2A inh: 6; RGS4 inh: -16%; LDHA inh: -2; D3 antag: -96*; DRD3 agonist: -9; Akt phos inh: inactive

How did NC(=O)CC(NC(=O)Cc1ccc(Cl)cc1)c1ccc(NC2CC3CCC2C3)c([N+](=O)[O-])c1 (centres undefined) do in these assays?
PI4K2A inh: -3; RGS4 inh: 23%; LDHA inh: 8; D3 antag: -63*; DRD3 agonist: -8; Akt phos inh: inactive

Results for c1ccc(C2=Nn3c(nnc3-c3cccnc3)SC2)cc1 ?
PI4K2A inh: -7; RGS4 inh: 5%; LDHA inh: 5; D3 antag: 14; DRD3 agonist: 1; Akt phos inh: inactive

How did COc1cc(OC)c(OC)cc1CNCC1COc2ccccc2O1 (centres undefined) do in these assays?
PI4K2A inh: -2; RGS4 inh: -15%; LDHA inh: -11; D3 antag: 0; DRD3 agonist: -10; Akt phos inh: inactive

What do the screens show for `COc1cccc(-c2nn(-c3ccccc3)cc2C(=O)NCC(C)(C)N2CCOCC2)c1`?
LDHA inh: -31*

How did Cc1cc(CNC(=O)CC2C(=O)NCCN2Cc2ccccc2C(F)(F)F)on1 (centres undefined) do in these assays?
PI4K2A inh: -2; RGS4 inh: -10%; LDHA inh: -2; D3 antag: 3; DRD3 agonist: 3; Akt phos inh: inactive

How did CN(C)c1ccc(N=Nc2ccc(S(N)(=O)=O)cc2)cc1 do in these assays?
PI4K2A inh: -22; RGS4 inh: -19%; LDHA inh: -2; D3 antag: -7; DRD3 agonist: -10; Akt phos inh: inactive

What do the screens show for `CCCOc1cc(NCc2ccccc2)c2ncn(C(C)C)c2c1`?
PI4K2A inh: -7; RGS4 inh: 7%; LDHA inh: 18; D3 antag: 7; DRD3 agonist: 10; Akt phos inh: inactive

How did O=C(c1cc(-c2ccc3c(c2)OCO3)on1)N1CCN(c2ccc(F)cc2)CC1 do in these assays?
PI4K2A inh: 0; RGS4 inh: -20%; LDHA inh: -1; D3 antag: 8; DRD3 agonist: -10; Akt phos inh: inactive

How did Fc1ccc(CCNC(=S)Nc2ccc(Oc3ccccc3)cc2)cc1 do in these assays?
LDHA inh: -3

What do the screens show for `Cn1c(-n2cccc2)c(-c2c(-c3cccc4ccccc34)[nH]c3c2c(=O)[nH]c(=O)n3C)c(=O)[nH]c1=O`?
LDHA inh: 10

What do the screens show for `O=Nc1nc2ncccn2c1-c1ccccc1`?
PI4K2A inh: -5; RGS4 inh: inconclusive; LDHA inh: 16; D3 antag: -57*; DRD3 agonist: -14; Akt phos inh: inactive

How did O=C(NNC(=O)c1sc2cccc(Cl)c2c1Cl)Nc1ccccc1 do in these assays?
PI4K2A inh: 6; RGS4 inh: 3%; LDHA inh: -18; D3 antag: 0; DRD3 agonist: -16; Akt phos inh: inactive

What do the screens show for `CC(C)c1nnc2ccc(NCc3ccc(Cl)cc3)nn12`?
LDHA inh: 7

How did CN(C)c1ccc(NC(=O)CN2CCC(C(=O)c3ccc(F)cc3)CC2)cc1 do in these assays?
PI4K2A inh: -1; RGS4 inh: -7%; LDHA inh: -4; D3 antag: -82*; DRD3 agonist: -27

How did COc1cccc(-c2nc(CS(=O)(=O)CC(=O)Nc3cccc(C(F)(F)F)c3)c(C)o2)c1 do in these assays?
LDHA inh: -30*
